Compounds with a hit are over-represented: about 2.4% of the library has one in this group of screens.
PGK inhibitor – qHTS Assay to Find Inhibitors of Phosphoglycerate Kinase | PGK/GAPDH coupled, Kinase-Glo luminescence, 60 min | actives 0.043% (n = 380,000) | Phosphoglycerate kinase, glycosomal (Trypanosoma brucei brucei), P07378 | Potency, µM (series often up to 57.5 µM), for inactives: at the top dose activity change, negative = inhibition, hits mostly inhibitors; also: potency is read from the fitted curve at half-maximal effect; % is scaled to controls: 0 for no effect and ±100 for the full control effect; nearly all actives have a fitted effect of over 60% in size
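Luminescent ATP detection (Kinase-Glo Plus) follows a 60-minute room-temperature incubation, with wells lacking PGK as controls. Buffer: 100 mM TEA (pH 7.6), 5 mM MgCl2, 0.01% Tween-20. Coupling enzyme GAPDH (100 nM final) supplies unstable 1,3-BPG in-well.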
FEN1 inhibitor – qHTS Assay for the Inhibitors of Human Flap endonuclease 1 (FEN1); Potency, µM (series often up to 114 µM), for the others: at the top dose activity change, negative = inhibition, usual class: inhibitors; Recombinant FEN1 flap cleavage, fluorescence, 15 min; P39748; actives 0.35% (n = 390,000); also: potency is read from the fitted curve at half-maximal effect; % is scaled to controls: 0 for no effect and ±100 for the full control effect; nearly all actives have a fitted effect of over 65% in size
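FEN1 at 10 nM preincubated with compounds 15 min at room temperature, then flap DNA substrate added at 50 nM final. Signal read at 0 and 15 min; concentration-response fitted with four-parameter Hill equation.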
Pol iota inh – qHTS for Inhibitors of Polymerase Iota; DNA polymerase iota (Homo sapiens), Q9UNA4; Pol iota fluorescent replication assay, 10 min; Potency, µM (highest dose often 115 µM), for inactives: at the top dose activity, negative = inhibition, actives largely listed as inhibitors; actives 1% (n = 390,000); also: potency is read from the fitted curve at half-maximal effect
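Fluorescent replication assay read twice, at 0 min and 10 min after adding 50 nM (final) substrate. Enzyme (10 nM) and compounds were first incubated 15 min at room temperature; enzyme-free buffer wells were negative controls.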
Pol eta inh-1 – qHTS for Inhibitors of Polymerase Eta | actives 1.2% (n = 390,000) | recombinant Pol eta, fluorescent DNA replication assay | AID 588591, 2011 | Potency, µM (highest dose often 114 µM), inactives show top-dose activity change, negative = inhibition, hits mostly inhibitors | DNA polymerase eta (Homo sapiens), Q9Y253; also: potency is read from the fitted curve at half-maximal effect; % is scaled to controls: 0 for no effect and ±100 for the full control effect
Target sequence (Q9Y253 whole entry, looked up): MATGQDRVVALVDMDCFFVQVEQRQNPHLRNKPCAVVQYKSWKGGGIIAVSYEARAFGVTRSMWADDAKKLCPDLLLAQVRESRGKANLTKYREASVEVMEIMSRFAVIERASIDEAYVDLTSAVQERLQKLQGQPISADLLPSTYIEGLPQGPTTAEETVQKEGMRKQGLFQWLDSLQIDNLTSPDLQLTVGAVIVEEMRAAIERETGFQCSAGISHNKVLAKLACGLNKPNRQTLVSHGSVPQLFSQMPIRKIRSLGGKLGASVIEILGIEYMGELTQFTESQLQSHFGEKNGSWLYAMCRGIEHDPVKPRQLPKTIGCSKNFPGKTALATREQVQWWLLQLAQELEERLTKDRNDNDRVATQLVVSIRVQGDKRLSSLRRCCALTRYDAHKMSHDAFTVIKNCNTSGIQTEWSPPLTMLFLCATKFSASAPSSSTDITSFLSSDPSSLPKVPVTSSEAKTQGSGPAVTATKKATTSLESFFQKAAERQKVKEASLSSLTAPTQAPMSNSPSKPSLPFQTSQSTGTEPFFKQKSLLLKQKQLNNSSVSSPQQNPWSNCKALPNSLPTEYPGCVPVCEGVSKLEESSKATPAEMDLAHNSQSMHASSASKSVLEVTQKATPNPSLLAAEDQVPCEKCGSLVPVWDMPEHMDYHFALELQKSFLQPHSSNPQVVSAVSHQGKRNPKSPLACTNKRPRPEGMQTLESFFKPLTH
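Fluorescent replication assay: 50 nM final substrate added after a 15 min room-temperature compound preincubation with 10 nM enzyme. Signal taken at 0 min and again at 10 min.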
POLB inh – qHTS Assay for Inhibitors of DNA Polymerase Beta. Pol beta primer extension/strand displacement, fluorescence kinetic. AID 485314, 2010. Potency, µM (top dose mostly 114 µM), for inactives: at the top dose activity change, negative = inhibition, most hits filed as inhibitors. actives 1.3% (n = 340,000); also: potency is read from the fitted curve at half-maximal effect; % is scaled to controls: 0 for no effect and ±100 for the full control effect
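Reaction started by 50 nM substrate onto compound-treated Pol beta (10 nM, 15 min preincubation, room temperature); plates read at 0 min and 10 min. Normalized concentration-effect data fitted by four-parameter Hill equation.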
Pol kappa inh-1 – qHTS for Inhibitors of Polymerase Kappa; purified Pol kappa, fluorescent DNA synthesis assay, 10 min; Potency, µM (doses to about 107 µM), for the others: top-dose activity, negative = inhibition, most hits filed as inhibitors; actives 0.53% (n = 400,000); AID 588579, 2011; also: potency is read from the fitted curve at half-maximal effect; % is scaled to controls: 0 for no effect and ±100 for the full control effect
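Kinetic fluorescence readout at 0 and 10 min followed reaction start with substrate at 50 nM final. Beforehand, enzyme (10 nM Pol kappa) stood 15 min with compound at room temperature; buffer-only wells were negative controls.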
GALK confirm – Confirmation Assay for Inhibitors of Human Galactokinase (GALK). AID 2015, 2009. purified GALK, Kinase-Glo ATP depletion luminescence. actives 70% (n = 150). Potency, µM (highest dose often 115 µM), inactives show at the highest dose activity, negative = inhibition, most hits filed as inhibitors. shares compounds with Pol eta inh-1
GALK redox cs – Confirmatory Assay for Inhibitors of Human Galactokinase (GALK): Phenol-HRP redox assay counterscreen. shares compounds with Pol eta inh-1. Phenol red-HRP H2O2 redox cycling, absorbance 600 nm. Potency, µM (series often up to 115 µM), for the others: at the top dose activity change, negative = H2O2 signal, most hits filed as inhibitors. actives 40% (n = 150)
HEK293 tox – Secondary Assay for Inhibitors of Human Galactokinase (GALK): HEK-293 Cell Viability Assay; shares compounds with Pol eta inh-1; HEK-293 viability, ATP luminescence (CellTiter-Glo), 24/48 h; Potency, µM (series often up to 46.1 µM), without a hit: at the top dose activity change, negative = cytotoxicity, actives largely listed as inhibitors; actives 10% (n = 170); also: potency is read from the fitted curve at half-maximal effect; % is scaled to controls: 0 for no effect and ±100 for the full control effect
Pol kappa inh-2 – qHTS for Inhibitors of Polymerase Kappa: Confirmatory Assay for Cherry-picked Compounds; purified Pol-kappa, fluorescent strand-displacement substrate; actives 76% (n = 920); shares compounds with Pol eta inh-1; Potency, µM, hits mostly inhibitors; AID 720501, 2013; also: potency is read from the fitted curve at half-maximal effect
Pol eta inh-2 – qHTS for Inhibitors of Polymerase Eta: Confirmatory Assay for Cherry-picked Compounds | actives 64% (n = 2,600) | shares compounds with Pol eta inh-1 | Potency, µM, most hits filed as inhibitors | Pol eta primer extension, TAMRA/BHQ fluorescence, 10 min; also: potency is read from the fitted curve at half-maximal effect
Starred values were filed as active, the others as inactive; i = inactive; ? = inconclusive; . = no result given; [ ] = remark or other dose. Calls follow the shape of the dose curve; as a rule, active = well fitted curve in the direction sought with a large enough effect; inconclusive = small, poorly fitted or top-dose-only effect, or another doubt; inactive = no such curve, though single readings can be large; an effect the other way counts as inactive or inconclusive.

SMILES	PGK inhibitor	FEN1 inhibitor	Pol iota inh	Pol eta inh-1	POLB inh	Pol kappa inh-1	Pol kappa inh-2	Pol eta inh-2	others
Cn1c(=O)c2sccc2n2c(CCCC(=O)Nc3ccc(Oc4ccc(Cl)cc4)cc3)nnc12	0%	?	-12%	-12%	-21%	-6%	.	.
CCCS(=O)(=O)c1ncc(Cl)c(C(=O)N2CCN(c3ccc(OC)cc3)CC2)n1	i	?	-12%	-6%	-1%	-4%[60.1 µM]	.	.
Cc1ccc(C2N=C(Nc3nc4ccccc4o3)NC3=C2C(=O)CC(C)(C)C3)cc1 (stereo unspecified)	.	-2%	8%	.	.	11%	.	.	HEK293 tox=0%
CC(=O)c1ccc(NC(=S)Nc2cccc3cnccc23)cc1	-2%	0%	42%	10%	?	-14%	.	.	GALK confirm=?;GALK redox cs=11µM*;HEK293 tox=2%
Cc1csc(NC(=O)CSc2sc3c(O)cc(=O)[nH]c3c2C#N)n1	-18%	50µM*	7.9µM*	18µM*	45µM*	28µM*	?	?
O=C(Cc1cccs1)N=Nc1c(O)[nH]c2ccc(Br)cc12	-10%	-23%	?	0%	-12%	-20%	.	.
Cc1ccc(-c2cc(C(=O)N3CC(C)CC(C)C3)c3ccccc3n2)o1 (stereo unspecified)	0%	-6%	-16%	79µM*	40µM*	?	.	76*
Cc1ccc(NC(=O)CSc2nnc3c(n2)[nH]c2ccccc23)cc1	9%	11%	26%	-17%	11%	-6%	.	.
O=C(COC(=O)C1CC1)Nc1ncc(Cl)cc1Cl	-2%	-8%	?	28µM*	.	-38%	.	48*
Cc1ccc(/C=N/Nc2ccc(C(=O)O)cc2)s1	-11%	-10%	?	40µM*	?	-26%	?	48*
CC(=O)NNC(=O)CSc1nnc(-c2ccccc2)c(-c2ccccc2)n1	0%	?	?	14µM*	0%	?	19*	7.6*
Cc1cc(NS(=O)(=O)c2ccc(Nc3nc(-c4ccc(C)c(C)c4)cs3)cc2)no1	-3%	-15%	-15%	?	?	-5%	.	.
O=[N+]([O-])c1ccc2c(c1)N([O-])C1(CCCCC1)[N+]2=O	-12%	?	11µM*	22µM*	-2%	?	.	85*
Cc1ccc(C(=O)NCC(=O)OCC(=O)c2cccc3ccccc23)cc1	.	-6%	-12%	.	.	2%	.	.
O=C1Nc2ccccc2SC(c2ccccc2)C1O (stereo unspecified)	-21%	?	?	2.8µM*	22µM*	79µM*	.	?
Cc1cc(C)cc(OCCSc2nc(-c3ccc(C(C)(C)C)cc3)nc3cc(=O)[nH]n23)c1	4%	-17%	-17%	?	22µM*	-18%	.	85*
Cc1nnc(NC(=O)c2cc3ccccc3o2)s1	-2%	0%	36%	-12%	21%	-10%	.	.
CCS(=O)(=O)C1=NN2C(=N)/C(=C\c3ccc(OC(=O)c4ccco4)c(Br)c3)C(=O)N=C2S1	.	.	.	.	89µM*	.	.	.	GALK confirm=30µM*;GALK redox cs=0%;HEK293 tox=-10%
NS(=O)(=O)c1ccc(NC(=S)NNC(=O)c2ccc(Br)o2)cc1	-5%	5%	19%	-15%	96%	-3%	.	.	GALK confirm=?;GALK redox cs=-2%;HEK293 tox=19%
COc1ccc(-c2nc(SCCOc3ccccc3Cl)n3[nH]c(=O)cc3n2)cc1	0%	-25%	-20%	-5%	-31%	-21%	.	.
COc1ccc(C2=Nn3c(nnc3-c3ccccc3OC)SC2)cc1O[C@H]1CCOC1	.	.	.	.	.	.	2.7*	.
Cc1cccc(C(=O)N=c2c(C#N)cc3c(=O)n4cccc(C)c4nc3n2Cc2ccco2)c1	-3%	-15%	8.9µM*	4.5µM*	20µM*	28µM*	.	43*
Cc1ccccc1CNC(=O)CCC(=O)N1CCSc2ccccc21	8%	-11%	2%	-15%	29%	-8%	.	.
CC1(C)CC(=O)C2=C(C1)NC(Nc1nc3ccccc3o1)=NC2c1cccnc1 (stereo unspecified)	.	2%	18%	.	.	-21%	.	.	HEK293 tox=9%
CCCN(CCC)S(=O)(=O)c1ccc(NC(=O)Cc2cccs2)cc1	-4%	-20%	?	?	?	-36%	.	76*
CC(/C=C/c1ccc(Cl)o1)=C\C(=O)O	-6%	4%	?	22µM*	32µM*	-26%	.	48*
O=C(Cc1ccc(Cl)cc1)NO	.	29%	25%	.	.	11%	.	.
Nc1ccc(C(CC(=O)O)n2cccc2)cc1 (stereo unspecified)	-9%	12%	40µM*	25µM*	?	45µM*	.	34*
C(=Nc1ccc(/C=C/c2ccnc3ccccc23)cc1)c1ccco1	.	0%	18%	.	.	2%	.	.

Screening data (PubChem)
